# From PubChem BioAssay (NCI)
# This is part of a sample that, as a whole, favours compounds with a hit. Of some 79,000 tested, about 15% had one in any assay. Unmarked numbers belong to inactive results. Active and inactive are the calls of the source. Rule as the data show it: active = growth inhibition above about 70%; inactive = the rest.
# Experiments:
# [1] = NCI Yeast Anticancer Drug Screen. Data for the rad52 strain (AID 147);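 also: 0% = growth of vehicle-treated control cultures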; conditions: S. cerevisiae rad52 mutant growth inhibition, hits give high values
# In short: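 Yeast strain carrying a DNA damage repair alteration was exposed to test compounds. Growth inhibition was measured relative to vehicle-treated controls.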
# [2] = NCI Yeast Anticancer Drug Screen. Data for the wt1 strain (AID 149);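 also: 0% = growth of vehicle-treated wt1 cultures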; conditions: S. cerevisiae wt1 strain (SPY 50644) growth inhibition, hits give high values
# In short: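 Vehicle-normalised growth inhibition; strain wt1; compound exposure.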
# [3] = NCI Yeast Anticancer Drug Screen. Data for the rad50EPP+ strain (AID 151);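 also: 0% = growth of vehicle-treated control cultures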; conditions: S. cerevisiae rad50 mutant strain, hits give high values
# In short: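 Yeast strain carrying rad50 alteration (rad50EPP+) exposed to compounds; growth inhibition measured relative to vehicle-treated controls.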
# [4] = NCI Yeast Anticancer Drug Screen. Data for the mec2-1 strain (AID 157); conditions: S. cerevisiae mec2-1 strain, hits give high values
# In short: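 mec2-1 yeast strain, carrying an alteration in DNA damage repair or cell cycle control, was exposed to compounds; growth inhibition was measured relative to vehicle-treated controls.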
# [5] = NCI Yeast Anticancer Drug Screen. Data for the sgs1 mgt1 strain (AID 161);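 also: 0% = growth of cultures given vehicle only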; conditions: S. cerevisiae sgs1 mgt1 strain, hits give high values
# In short: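 Percent growth inhibition was derived by comparing compound-exposed mutant yeast with vehicle-exposed cultures. The strain carries alterations in DNA damage repair.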
# [6] = NCI Yeast Anticancer Drug Screen. Data for the CLN2oe strain (AID 163);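 also: 0% = growth of vehicle-only control cultures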; conditions: S. cerevisiae CLN2oe strain, hits give high values
# In short: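 Yeast cells carrying a defined cell-cycle control alteration were exposed to test compounds. Growth inhibition was scored against vehicle-treated control cultures.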
# [7] = NCI Yeast Anticancer Drug Screen. Data for the cln2 rad14 strain (AID 165);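 also: 0% = growth equal to vehicle treated cultures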; conditions: S. cerevisiae cln2 rad14 strain, hits give high values
# In short: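 Yeast carrying cln2 and rad14 alterations (cell cycle control and DNA damage repair) were exposed to compounds. Growth inhibition was measured against vehicle-treated controls.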
# [8] = NCI Yeast Anticancer Drug Screen. Data for the bub3 strain (AID 167); conditions: S. cerevisiae bub3 mutant strain, hits give high values
# In short: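 Inhibition values come from growth of compound-treated mutant yeast normalised to vehicle-treated controls.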
# [9] = NCI Yeast Anticancer Drug Screen. Data for the wt2 strain (AID 169);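 also: 0% = growth of vehicle-treated yeast cultures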; conditions: S. cerevisiae wt2 strain growth inhibition, hits give high values
# In short: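 Yeast cells were exposed to test compounds, and growth inhibition was measured relative to vehicle-treated controls.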
# [10] = NCI Yeast Anticancer Drug Screen. Data for the mlh1 strain (AID 171);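 also: 0% = growth of vehicle-treated control cultures of the same strain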; conditions: S. cerevisiae mlh1 strain growth inhibition, hits give high values
# In short: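 Yeast carrying a defined genetic alteration in DNA damage repair or cell cycle control were exposed to test compounds. Growth inhibition was measured relative to vehicle-treated controls.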
# [11] = NCI Yeast Anticancer Drug Screen. Data for the sgs1 strain (AID 173);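 also: 0% = growth of vehicle-only control cultures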; conditions: S. cerevisiae sgs1 mutant, hits give high values
# In short: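 Yeast mutant strains carrying defined defects in DNA damage repair or cell cycle control were exposed to test compounds. Growth inhibition was scored against vehicle-treated controls.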
# [12] = NCI Yeast Anticancer Drug Screen. Data for the mlh1 rad18 strain (AID 175); conditions: S. cerevisiae mlh1 rad18 strain growth inhibition, hits give high values
# In short: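 Growth inhibition of the yeast strain was measured after compound exposure and expressed relative to vehicle-treated controls. The strain carries defined defects in DNA damage repair.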
# [13] = NCI Yeast Anticancer Drug Screen. Data for the rad18 strain (AID 177); conditions: S. cerevisiae rad18 mutant growth inhibition, hits give high values
# In short: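 Yeast carrying a defined DNA damage repair alteration were exposed to compounds. Growth inhibition was expressed relative to vehicle-treated controls.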
# [14] = NCI Yeast Anticancer Drug Screen. Data for the rad50 strain (AID 155);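 also: 0% = growth of vehicle-only cultures of the same strain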; conditions: S. cerevisiae rad50 strain growth inhibition, hits give high values
# In short: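 A DNA repair-deficient yeast mutant serves as the test organism; compound-induced growth inhibition is calculated against vehicle-treated cells.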
# [15] = NCI Yeast Anticancer Drug Screen. Data for the rad14 strain (AID 159);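 also: 0% = growth of vehicle-treated control cultures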; conditions: S. cerevisiae rad14 strain growth inhibition, hits give high values
# In short: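 Vehicle-treated cultures served as the baseline for growth inhibition of a DNA repair-mutant yeast strain exposed to each compound.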
# [16] = at 5.0 µM (retest, dose inferred, filed as 0.5)
# [17] = at 50.0 µM (retest, dose inferred, filed as 5.0)
smiles,measurement,setting,value
Cc1ccc(N=Nc2ccc(O)c(C)c2)cc1,growth inhibition,[1]; at 1.2 µM,6%
same,growth inhibition,[1]; at 3.7 µM,10%
same,growth inhibition,[1]; at 11.0 µM,88% (active)
same,growth inhibition,[1]; at 33.0 µM,98% (active)
same,growth inhibition,[1]; at 100.0 µM,87% (active)
same,growth inhibition,[2]; at 1.2 µM,5%
same,growth inhibition,[2]; at 3.7 µM,-2%
same,growth inhibition,[2]; at 11.0 µM,92% (active)
same,growth inhibition,[2]; at 33.0 µM,98% (active)
same,growth inhibition,[2]; at 100.0 µM,85% (active)
same,growth inhibition,[3]; at 1.2 µM,20%
same,growth inhibition,[3]; at 3.7 µM,39%
same,growth inhibition,[3]; at 11.0 µM,53%
same,growth inhibition,[3]; at 33.0 µM,96% (active)
same,growth inhibition,[3]; at 100.0 µM,82% (active)
same,growth inhibition,[4]; at 1.2 µM,10%
same,growth inhibition,[4]; at 3.7 µM,11%
same,growth inhibition,[4]; [16],52%
same,growth inhibition,[4]; at 11.0 µM,80% (active)
same,growth inhibition,[4]; at 33.0 µM,97% (active)
same,growth inhibition,[4]; [17],66%
same,growth inhibition,[4]; at 50.0 µM,92.5% (active)
same,growth inhibition,[4]; at 100.0 µM,79% (active)
same,growth inhibition,[5]; [16],-16%
same,growth inhibition,[5]; [17],91% (active)
same,growth inhibition,[5]; at 50.0 µM,92.5% (active)
same,growth inhibition,[6]; at 1.2 µM,-2%
same,growth inhibition,[6]; at 3.7 µM,-18%
same,growth inhibition,[6]; at 11.0 µM,97% (active)
same,growth inhibition,[6]; at 33.0 µM,97% (active)
same,growth inhibition,[6]; at 100.0 µM,78% (active)
same,growth inhibition,[7]; [16],32%
same,growth inhibition,[7]; [17],94% (active)
same,growth inhibition,[7]; at 50.0 µM,92.2% (active)
same,growth inhibition,[8]; at 1.2 µM,-6%
same,growth inhibition,[8]; at 3.7 µM,-7%
same,growth inhibition,[8]; [16],2%
same,growth inhibition,[8]; at 11.0 µM,95% (active)
same,growth inhibition,[8]; at 33.0 µM,97% (active)
same,growth inhibition,[8]; [17],95% (active)
same,growth inhibition,[8]; at 50.0 µM,91.3% (active)
same,growth inhibition,[8]; at 100.0 µM,84% (active)
same,growth inhibition,[9]; at 1.2 µM,5%
same,growth inhibition,[9]; at 3.7 µM,14%
same,growth inhibition,[9]; at 11.0 µM,91% (active)
same,growth inhibition,[9]; at 33.0 µM,98% (active)
same,growth inhibition,[9]; at 100.0 µM,79% (active)
same,growth inhibition,[10]; at 1.2 µM,19%
same,growth inhibition,[10]; at 3.7 µM,10%
same,growth inhibition,[10]; at 11.0 µM,91% (active)
same,growth inhibition,[10]; at 33.0 µM,97% (active)
same,growth inhibition,[10]; at 100.0 µM,80% (active)
same,growth inhibition,[11]; at 1.2 µM,28%
same,growth inhibition,[11]; at 3.7 µM,26%
same,growth inhibition,[11]; at 11.0 µM,90% (active)
same,growth inhibition,[11]; at 33.0 µM,98% (active)
same,growth inhibition,[11]; at 100.0 µM,85% (active)
same,growth inhibition,[12]; [16],37%
same,growth inhibition,[12]; [17],51%
same,growth inhibition,[12]; at 50.0 µM,91.9% (active)
same,growth inhibition,[13]; at 1.2 µM,27%
same,growth inhibition,[13]; at 3.7 µM,27%
same,growth inhibition,[13]; at 11.0 µM,89% (active)
same,growth inhibition,[13]; at 33.0 µM,98% (active)
same,growth inhibition,[13]; at 100.0 µM,91% (active)
S=C(S)NCC1CCC(CNC(=S)S)CC1 (stereo not given),growth inhibition,[1]; at 1.2 µM,-10%
same,growth inhibition,[1]; at 3.7 µM,-12%
same,growth inhibition,[1]; at 11.0 µM,-12%
same,growth inhibition,[1]; at 33.0 µM,20%
same,growth inhibition,[1]; at 100.0 µM,81% (active)
same,growth inhibition,[2]; at 1.2 µM,-11%
same,growth inhibition,[2]; at 3.7 µM,-5%
same,growth inhibition,[2]; at 11.0 µM,-5%
same,growth inhibition,[2]; at 33.0 µM,20%
same,growth inhibition,[2]; at 100.0 µM,77% (active)
same,growth inhibition,[3]; at 1.2 µM,-3%
same,growth inhibition,[3]; at 3.7 µM,3%
same,growth inhibition,[3]; at 11.0 µM,24%
same,growth inhibition,[3]; at 33.0 µM,41%
same,growth inhibition,[3]; at 100.0 µM,81% (active)
same,growth inhibition,[14]; at 1.2 µM,8%
same,growth inhibition,[14]; at 3.7 µM,3%
same,growth inhibition,[14]; [16],31%
same,growth inhibition,[14]; at 11.0 µM,-4%
same,growth inhibition,[14]; at 33.0 µM,22%
same,growth inhibition,[14]; [17],98% (active)
same,growth inhibition,[14]; at 50.0 µM,67%
same,growth inhibition,[14]; at 100.0 µM,83% (active)
same,growth inhibition,[4]; at 1.2 µM,-9%
same,growth inhibition,[4]; at 3.7 µM,-2%
same,growth inhibition,[4]; [16],64%
same,growth inhibition,[4]; at 11.0 µM,5%
same,growth inhibition,[4]; at 33.0 µM,43%
same,growth inhibition,[4]; [17],98% (active)
same,growth inhibition,[4]; at 50.0 µM,59.1%
same,growth inhibition,[4]; at 100.0 µM,94% (active)
same,growth inhibition,[15]; at 1.2 µM,13%
same,growth inhibition,[15]; at 3.7 µM,19%
same,growth inhibition,[15]; at 11.0 µM,13%
same,growth inhibition,[15]; at 33.0 µM,27%
same,growth inhibition,[15]; at 100.0 µM,92% (active)
same,growth inhibition,[5]; [16],-13%
same,growth inhibition,[5]; [17],61%
same,growth inhibition,[6]; at 1.2 µM,0%
same,growth inhibition,[6]; at 3.7 µM,12%
same,growth inhibition,[6]; at 11.0 µM,13%
same,growth inhibition,[6]; at 33.0 µM,18%
same,growth inhibition,[6]; at 100.0 µM,70% (active)
same,growth inhibition,[7]; [16],-7%
same,growth inhibition,[7]; [17],46%
same,growth inhibition,[8]; at 1.2 µM,16%
same,growth inhibition,[8]; at 3.7 µM,-10%
same,growth inhibition,[8]; [16],19%
same,growth inhibition,[8]; at 11.0 µM,19%
same,growth inhibition,[8]; at 33.0 µM,63%
same,growth inhibition,[8]; [17],77% (active)
same,growth inhibition,[8]; at 100.0 µM,93% (active)
same,growth inhibition,[9]; at 1.2 µM,-15%
same,growth inhibition,[9]; at 3.7 µM,-20%
same,growth inhibition,[9]; at 11.0 µM,-13%
same,growth inhibition,[9]; at 33.0 µM,28%
same,growth inhibition,[9]; at 100.0 µM,83% (active)
same,growth inhibition,[10]; at 1.2 µM,-4%
same,growth inhibition,[10]; at 3.7 µM,15%
same,growth inhibition,[10]; at 11.0 µM,5%
same,growth inhibition,[10]; at 33.0 µM,32%
same,growth inhibition,[10]; at 100.0 µM,71% (active)
same,growth inhibition,[11]; at 1.2 µM,-3%
same,growth inhibition,[11]; at 3.7 µM,14%
same,growth inhibition,[11]; at 11.0 µM,16%
same,growth inhibition,[11]; at 33.0 µM,48%
same,growth inhibition,[11]; at 100.0 µM,87% (active)
same,growth inhibition,[12]; [16],44%
same,growth inhibition,[12]; [17],99% (active)
same,growth inhibition,[12]; at 50.0 µM,43.5%
C/C(=N\NC(=S)NC1CCCC1)c1ccccn1,growth inhibition,[1]; at 1.2 µM,-5%
same,growth inhibition,[1]; at 3.7 µM,78% (active)
same,growth inhibition,[1]; at 11.0 µM,99% (active)
same,growth inhibition,[1]; at 33.0 µM,99% (active)
same,growth inhibition,[1]; at 100.0 µM,99% (active)
same,growth inhibition,[2]; at 1.2 µM,3%
same,growth inhibition,[2]; at 3.7 µM,75% (active)
same,growth inhibition,[2]; at 11.0 µM,99% (active)
same,growth inhibition,[2]; at 33.0 µM,99% (active)
same,growth inhibition,[2]; at 100.0 µM,99% (active)
same,growth inhibition,[3]; at 1.2 µM,-6%
same,growth inhibition,[3]; at 3.7 µM,14%
same,growth inhibition,[3]; at 11.0 µM,90% (active)
same,growth inhibition,[3]; at 33.0 µM,98% (active)
same,growth inhibition,[3]; at 100.0 µM,97% (active)
same,growth inhibition,[14]; at 1.2 µM,-5%
same,growth inhibition,[14]; at 3.7 µM,77% (active)
same,growth inhibition,[14]; [16],23%
same,growth inhibition,[14]; at 11.0 µM,98% (active)
same,growth inhibition,[14]; at 33.0 µM,99% (active)
same,growth inhibition,[14]; [17],99% (active)
same,growth inhibition,[14]; at 50.0 µM,79.2% (active)
same,growth inhibition,[14]; at 100.0 µM,98% (active)
same,growth inhibition,[4]; at 1.2 µM,2%
same,growth inhibition,[4]; at 3.7 µM,77% (active)
same,growth inhibition,[4]; [16],33%
same,growth inhibition,[4]; at 11.0 µM,99% (active)
same,growth inhibition,[4]; at 33.0 µM,99% (active)
same,growth inhibition,[4]; [17],97% (active)
same,growth inhibition,[4]; at 50.0 µM,86% (active)
